# Measured values published in PubChem BioAssay.
# Values joined by “and” are separate entries in the source; they are usually repeats but may differ in a detail not shown here. Identical values can stand only once. Active and inactive are the calls of the source. Cut-off read from the data, not from the text of the source, unless noted: active = inhibition above about 80%; inactive = the rest.
# What was measured:
# [1] = UWB1.289 ovarian carcinoma cell growth inhibition, synergistic combos for chromothripsis tumors, BGB or cisplatin combos (AID 1671456); conditions: UWB1.289 ovarian carcinoma cells, stronger effect = higher value;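 note: cells exposed to compound for four days; 0% = vehicle DMSO and 100% = killing by high DMSO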
# [2] = LFS_MB_2R medulloblastoma cell growth inhibition, synergistic combos for chromothripsis tumors, cisplatin combos (AID 1671457); conditions: LFS_MB_2R medulloblastoma cells, stronger effect = higher value;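 note: cells exposed to compound for four days before readout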
# [3] = MDA-MB-436 breast carcinoma cell growth inhibition, synergistic combos for chromothripsis tumors, BGB or cisplatin combos (AID 1671458; call rule not given here;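 note: cells exposed for 96 hours; 0% = vehicle DMSO and 100% = killing by high DMSO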); conditions: MDA-MB-436 breast carcinoma growth inhibition, drug combinations, stronger effect = higher value
# [4] = UWB1.289_BRCA1 ovarian cancer growth, cell-based, BGB or cisplatin combinations (AID 1671459); conditions: UWB1.289 BRCA1 ovarian carcinoma, drug combinations, stronger effect = higher value
# [5] = human astrocyte viability loss, single and combined drugs, cytotoxicity control for chromothriptic childhood tumor combination screen, cell-based, BGB or cisplatin IC20 combos (AID 1671460); conditions: Human astrocytes, drug combinations, stronger effect = higher value;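 note: cells exposed to compounds for 96 hours before viability readout; 0% = vehicle and 100% = killing control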
# [6] = growth inhibition of BT084 medulloblastoma cells, cell-based, ICGC_MB145, cisplatin and BGB IC40 combos (AID 1671461); conditions: drug combinations, stronger effect = higher value;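 note: cells exposed to drugs for 96 hours; 0% = vehicle DMSO and 100% = high DMSO full killing control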
# [7] = growth inhibition of RCMB18 medulloblastoma cells, cell-based, cisplatin and BGB IC40 combos (AID 1671462); conditions: stronger effect = higher value;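 note: cells exposed to compound for four days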
# [8] = growth inhibition of CRL1545 osteosarcoma cells, cell-based, cisplatin and BGB IC20 combos (AID 1671464); conditions: stronger effect = higher value;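 note: cells exposed to compound for 96 hours before readout; 0% = vehicle DMSO and 100% = high DMSO killing control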
# F380Y = test: modulators of BK channel variants, profiling panel, selectivity assay, cell-based, U2OS BacMam, thallium flux, beta subunits (AID 1259406;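 active = thallium flux through the channel raised or lowered by more than 3 SD from vehicle-only wells, actives on both sides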;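 note: initial slope of Thallos dye fluorescence rise after thallium is added; log ratio against the mean of 0.3% DMSO vehicle wells on the same plate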); conditions: at 30 µM
# F380Y/beta2Delta = test: as above; conditions: at 30 µM
# [9] = target: Calcium-activated potassium channel subunit alpha-1 (Homo sapiens) + Leucine-rich repeat-containing protein 26 (Homo sapiens) (UniProt Q12791+Q2I0M4); test: as above; conditions: F380Y/Slo1WT/gamma1, at 30 µM
# R275C = test: as above; conditions: at 30 µM
# R275C/beta1 = test: as above; conditions: at 30 µM
# R275C/beta2Delta = test: as above; conditions: at 30 µM
# [10] = measured here: inhibition with BGB combination, at 0.05 µM
# [11] = measured here: inhibition with cisplatin combination, at 0.05 µM
# [12] = measured here: combination with cisplatin, at 0.5 µM
# [13] = measured here: combination with cisplatin, at 5 µM
# [14] = measured here: BGB combination, at 0.5 µM
# [15] = measured here: BGB combination, at 5 µM
# [16] = measured here: cisplatin combination, at 0.5 µM
# [17] = measured here: cisplatin combination, at 5 µM
# [18] = BGB combination, concentration series, at 5 µM
# [19] = cisplatin combination, concentration series, at 5 µM
# [20] = measured here: combo with BGB IC20, at 0.5 µM
# [21] = measured here: combo with cisplatin IC20, at 0.5 µM
# [22] = cisplatin combination, at 0.5 µM
# [23] = measured here: BGB IC40 combination 0.05 uM, at 0.05 µM
# [24] = measured here: BGB IC40 combination, at 0.05 µM
# [25] = measured here: with BGB IC20 combination, at 0.5 µM
# [26] = measured here: with cisplatin IC20 combination, at 0.5 µM
# Chain of Calcium-activated potassium channel subunit alpha-1 (Homo sapiens) + Leucine-rich repeat-containing protein 26 (Homo sapiens) (Q2I0M4 whole entry, looked up, one chain of several): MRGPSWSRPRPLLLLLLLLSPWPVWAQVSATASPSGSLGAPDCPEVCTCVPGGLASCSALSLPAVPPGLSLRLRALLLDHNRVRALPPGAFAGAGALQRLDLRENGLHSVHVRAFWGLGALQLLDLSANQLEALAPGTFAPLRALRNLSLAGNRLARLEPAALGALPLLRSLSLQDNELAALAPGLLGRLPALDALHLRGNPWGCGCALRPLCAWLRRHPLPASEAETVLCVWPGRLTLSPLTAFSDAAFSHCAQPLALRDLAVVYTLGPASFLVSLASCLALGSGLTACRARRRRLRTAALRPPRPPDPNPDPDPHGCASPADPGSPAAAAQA
smiles,measurement,setting,value
O=c1c(-c2ccc(O)cc2)coc2cc(O)cc(O)c12,inhibition,[1]; at 0.5 µM,-11.2% (inactive) and 6.51% (inactive)
same,inhibition,[1]; [10],-19.6% and -14.9%
same,inhibition,[1]; [11],-41.2% and -9.05%
same,inhibition,[2]; at 0.5 µM,-21.6% (inactive) and -9.3% (inactive)
same,inhibition,[2]; [12],-19.9% and -5.5%
same,inhibition,[2]; [13],2.54% and -37.8%
same,inhibition,[3]; at 0.5 µM,-10.3% (inactive) and -13.9% (inactive)
same,inhibition,[3]; [14],-9.11% and -11.4%
same,inhibition,[3]; [15],-2.8% and 13.3%
same,inhibition,[3]; [16],-11% and -29.3%
same,inhibition,[3]; [17],-8.45% and 5.18%
same,inhibition,[4]; [18],16.4% and 33.4%
same,inhibition,[4]; at 0.5 µM,-10.6% (inactive) and 4.64% (inactive)
same,inhibition,[4]; [19],5.85% and 47.6%
same,inhibition,[5]; at 0.5 µM,-1.4% (inactive) and 12.1% (inactive)
same,inhibition,[5]; [20],14% and 8.3%
same,inhibition,[5]; [21],-16.8% and 13.7%
same,inhibition,[6]; at 0.5 µM,-13.6% (inactive) and -23.4% (inactive)
same,inhibition,[6]; [22],-26.2% and 3.79%
same,inhibition,"[6]; cisplatin combination, at 5 µM",1.19% and 21.5%
same,inhibition,[6]; [23],-40.6% and -5.57%
same,inhibition,"[6]; single agent, at 5 µM",-5.08% and 6.68%
same,inhibition,[7]; at 0.5 µM,0.59% (inactive) and -8.25% (inactive)
same,inhibition,"[7]; cisplatin combo, at 5 µM",-43.5% and 11.5%
same,inhibition,[7]; [24],-4.72% and -2.4%
same,inhibition,[7]; [12],13.5% and -9.76%
same,inhibition,"[7]; single agent, at 5 µM",-12.8% and -12.2%
same,inhibition,[8]; at 0.5 µM,-44.2% (inactive) and 5.21% (inactive)
same,inhibition,[8]; [25],-31% and 18.3%
same,inhibition,[8]; [26],-53.3% and -3.63%
same,inhibition,"[8]; single agent, at 0.05 µM",-62.4% and -21.3%
same,inhibition,"[8]; single agent, at 5 µM",-46.3% and 9.19%
CN(C)c1ccc(C(=C2C=CC(=[N+](C)C)C=C2)c2ccc(N(C)C)cc2)cc1,inhibition,[1]; at 0.5 µM,68.6% (inactive)
same,inhibition,[1]; [10],-11.5%
same,inhibition,[1]; [11],0.874%
same,inhibition,[2]; at 0.5 µM,55.4% (inactive)
same,inhibition,[2]; [12],59.1%
same,inhibition,[2]; [13],89.4%
same,inhibition,[3]; at 0.5 µM,80.4% (active)
same,inhibition,[3]; [14],73.7%
same,inhibition,[3]; [15],97.1%
same,inhibition,[3]; [16],80.1%
same,inhibition,[3]; [17],98.7%
same,inhibition,[4]; [18],105%
same,inhibition,[4]; at 0.5 µM,71.7% (inactive)
same,inhibition,[4]; [19],110%
same,inhibition,[5]; at 0.5 µM,67.2% (inactive)
same,inhibition,[5]; [20],65.8%
same,inhibition,[5]; [21],54.6%
same,inhibition,[6]; at 0.5 µM,70.2% (inactive)
same,inhibition,[6]; [22],82.8%
same,inhibition,"[6]; cisplatin combination, at 5 µM",101%
same,inhibition,[6]; [23],-10.9%
same,inhibition,"[6]; single agent, at 5 µM",103%
same,inhibition,[7]; at 0.5 µM,64.4% (inactive)
same,inhibition,"[7]; cisplatin combo, at 5 µM",97.3%
same,inhibition,[7]; [24],11.2%
same,inhibition,[7]; [12],59.9%
same,inhibition,"[7]; single agent, at 5 µM",94.1%
same,inhibition,[8]; at 0.5 µM,99.5% (active)
same,inhibition,[8]; [25],99.4%
same,inhibition,[8]; [26],99.5%
same,inhibition,"[8]; single agent, at 0.05 µM",17.4%
same,inhibition,"[8]; single agent, at 5 µM",99.6%
CN(C)CCCSc1ccccc1NC(=O)/C=C/c1ccccc1,log fold change Tl+ flux,F380Y,0.0773 (inactive)
same,log fold change Tl+ flux,F380Y/beta2Delta,0.0654 (inactive)
same,log fold change Tl+ flux,[9],0.0123 (inactive)
same,log fold change Tl+ flux,R275C,0.063 (inactive)
same,log fold change Tl+ flux,R275C/beta1,0.0477 (inactive)
same,log fold change Tl+ flux,R275C/beta2Delta,0.0394 (inactive)
O=NN(CCCl)C(=O)NC1CCCCC1,inhibition,[1]; at 0.5 µM,-3.74% (inactive) and -1.89% (inactive)
same,inhibition,[1]; [10],-37.8% and -16.5%
same,inhibition,[1]; [11],-17.9% and -15%
same,inhibition,[2]; at 0.5 µM,-23.1% (inactive) and -22.9% (inactive)
same,inhibition,[2]; [12],-21.1% and -18.8%
same,inhibition,[2]; [13],-70.5% and -18.7%
same,inhibition,[3]; at 0.5 µM,-40.6% (inactive) and -11.5% (inactive)
same,inhibition,[3]; [14],-36.9% and -5.88%
same,inhibition,[3]; [15],-35% and -10.4%
same,inhibition,[3]; [16],-61.4% and -18.5%
same,inhibition,[3]; [17],-41.1% and -14.2%
same,inhibition,[4]; [18],-29.6% and 11.3%
same,inhibition,[4]; at 0.5 µM,-16.2% (inactive) and 2.2% (inactive)
same,inhibition,[4]; [19],3.2% and 10.4%
same,inhibition,[5]; at 0.5 µM,-9.22% (inactive) and 7.1% (inactive)
same,inhibition,[5]; [20],-20% and 5.8%
same,inhibition,[5]; [21],-3.02% and 3.4%
same,inhibition,[6]; at 0.5 µM,-34.8% (inactive) and -13.6% (inactive)
same,inhibition,[6]; [22],-11.4% and -21.6%
same,inhibition,"[6]; cisplatin combination, at 5 µM",1.31% and -15.5%
same,inhibition,[6]; [23],-11% and -18.6%
same,inhibition,"[6]; single agent, at 5 µM",-27.6% and -16%
same,inhibition,[7]; at 0.5 µM,-19.6% (inactive) and -7.56% (inactive)
same,inhibition,"[7]; cisplatin combo, at 5 µM",-8.32% and -2.07%
same,inhibition,[7]; [24],3.33% and -8.31%
same,inhibition,[7]; [12],-12.9% and 7.07%
same,inhibition,"[7]; single agent, at 5 µM",-26.9% and -32.7%
same,inhibition,[8]; at 0.5 µM,-41.9% (inactive) and 12.8% (inactive)
same,inhibition,[8]; [25],-11.7% and 21.6%
same,inhibition,[8]; [26],-60.6% and 8.43%
same,inhibition,"[8]; single agent, at 0.05 µM",-56.9% and 27.3%
same,inhibition,"[8]; single agent, at 5 µM",-2.19% and 10%
Cc1oncc1C(=O)Nc1ccc(C(F)(F)F)cc1,inhibition,[1]; at 0.5 µM,4.13% (inactive)
same,inhibition,[1]; [10],-13.1%
same,inhibition,[1]; [11],-27.7%
same,inhibition,[2]; at 0.5 µM,-14.8% (inactive)
same,inhibition,[2]; [12],-17.8%
same,inhibition,[2]; [13],30.1%
same,inhibition,[3]; at 0.5 µM,3.93% (inactive)
same,inhibition,[3]; [14],12.3%
same,inhibition,[3]; [15],48.9%
same,inhibition,[3]; [16],-7.42%
same,inhibition,[3]; [17],42.4%
same,inhibition,[4]; [18],74.1%
same,inhibition,[4]; at 0.5 µM,6.99% (inactive)
same,inhibition,[4]; [19],66.1%
same,inhibition,[5]; at 0.5 µM,23.1% (inactive)
same,inhibition,[5]; [20],15.1%
same,inhibition,[5]; [21],28.3%
same,inhibition,[6]; at 0.5 µM,5.65% (inactive)
same,inhibition,[6]; [22],-5.97%
same,inhibition,"[6]; cisplatin combination, at 5 µM",60.5%
same,inhibition,[6]; [23],32%
same,inhibition,"[6]; single agent, at 5 µM",51.2%
same,inhibition,[7]; at 0.5 µM,-7.24% (inactive)
same,inhibition,"[7]; cisplatin combo, at 5 µM",23.6%
same,inhibition,[7]; [24],-20.4%
same,inhibition,[7]; [12],-2.75%
same,inhibition,"[7]; single agent, at 5 µM",34.1%
same,inhibition,[8]; at 0.5 µM,-17.2% (inactive)
same,inhibition,[8]; [25],-12.4%
same,inhibition,[8]; [26],-21.5%
same,inhibition,"[8]; single agent, at 0.05 µM",-28.9%
same,inhibition,"[8]; single agent, at 5 µM",28.1%
CCCc1c(OCCCCc2nn[nH]n2)ccc(C(C)=O)c1O,log fold change Tl+ flux,F380Y,0.0613 (inactive)
same,log fold change Tl+ flux,F380Y/beta2Delta,0.0962 (active)
same,log fold change Tl+ flux,[9],0.186 (active)
same,log fold change Tl+ flux,R275C,0.0659 (inactive)
same,log fold change Tl+ flux,R275C/beta1,0.282 (active)
same,log fold change Tl+ flux,R275C/beta2Delta,0.193 (active)
